# In PubChem BioAssay AID488969 (Vanderbilt High Throughput Screening Facility, 2010):
# The full ranking holds about 110,000 compounds; the median of “z-score” is about -0.1, and the highest 2% start at about 2. Only a selection was taken, and the highest values are over-represented in it overall. Calls of active or inactive are those of the source.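 Rule for the calls: active = z-score in the third read window above 3 or below -3; inactive = the rest.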
# Molecular target: Metabotropic glutamate receptor 8 (Rattus norvegicus) (UniProt P70579)
# Sequence (P70579 whole entry, looked up): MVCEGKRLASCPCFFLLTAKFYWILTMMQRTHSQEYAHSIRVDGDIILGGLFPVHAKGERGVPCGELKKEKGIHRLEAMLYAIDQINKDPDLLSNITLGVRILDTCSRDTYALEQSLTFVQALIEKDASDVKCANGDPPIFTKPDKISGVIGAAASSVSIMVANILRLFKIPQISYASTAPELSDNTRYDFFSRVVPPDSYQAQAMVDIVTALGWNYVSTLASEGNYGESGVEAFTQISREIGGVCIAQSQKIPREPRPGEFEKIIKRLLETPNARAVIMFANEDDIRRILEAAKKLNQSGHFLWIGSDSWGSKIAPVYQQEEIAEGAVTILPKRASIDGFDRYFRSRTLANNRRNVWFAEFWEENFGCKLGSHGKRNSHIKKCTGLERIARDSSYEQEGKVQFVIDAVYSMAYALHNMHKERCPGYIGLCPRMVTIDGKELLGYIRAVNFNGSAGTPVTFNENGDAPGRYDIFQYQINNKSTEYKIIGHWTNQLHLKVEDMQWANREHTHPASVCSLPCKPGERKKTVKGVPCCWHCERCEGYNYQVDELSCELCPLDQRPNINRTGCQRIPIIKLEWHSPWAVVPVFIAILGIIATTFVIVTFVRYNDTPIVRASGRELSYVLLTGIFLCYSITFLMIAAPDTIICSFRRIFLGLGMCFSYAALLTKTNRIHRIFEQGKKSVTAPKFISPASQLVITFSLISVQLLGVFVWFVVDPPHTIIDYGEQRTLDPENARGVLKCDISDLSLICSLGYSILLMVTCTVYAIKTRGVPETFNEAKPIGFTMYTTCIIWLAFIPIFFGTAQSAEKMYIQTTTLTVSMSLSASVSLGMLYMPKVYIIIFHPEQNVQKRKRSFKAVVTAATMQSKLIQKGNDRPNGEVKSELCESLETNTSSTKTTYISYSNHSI
# Assay: mGluR8 Gi/Go-coupled signaling modulation – cell-based, rat, thallium flux, HTS, primary screen (AID 488969)
# Conditions: HEK293 rat mGluR8, GIRK (G protein-gated inwardly rectifying potassium channel) thallium flux, FluoZin2; at 10 µM; stronger effect = higher value; submaximal glutamate (EC20) added with thallium
row,Compound,z-score
1,COc1ccc(OCC(O)Cn2c(Nc3ccccc3)nc3c2c(=O)n(C)c(=O)n3C)cc1 (stereo unspecified),-0.45
2,C/C(=N\NC(=O)c1ccccc1)c1nc2ccccc2n1C,3.71 (active)
3,CCC(=O)NC(=S)Nc1ccccc1C(=O)OC,-0.308
4,O=C(CN1CCN(c2ccccc2)CC1)Nc1cccc(C(F)(F)F)c1,0.756
5,COc1ccc(NC(=O)C(Sc2ccccc2)c2ccccc2)c(OC)c1 (stereo unspecified),2.25
6,CCOc1cccc(OCCCCN2CCOCC2)c1,-0.982
7,COc1ccc(CNC(=O)c2cnc3n(c2=O)CCS3)cc1,-0.183
8,Cc1ccc(OCC(=O)N2CCc3ccccc32)cc1,-0.113
9,Cc1ccc(C)c2[nH]c(=O)c(CN(CCN3CCCC3)C(=O)Nc3ccc(F)cc3)cc12,0.644
10,CC1CN(S(=O)(=O)c2ccc(C(=O)Nc3nnc(-c4ccc5c(c4)CCCC5)o3)cc2)CC(C)O1 (stereo unspecified),2.42
11,COCc1nnc(NC(=O)C(C)C)s1,3.48 (active)
12,COc1cc(-n2c(C)nc3cc(C(=O)N4CCOCC4)ccc32)cc(OC)c1OC,-0.458
13,Fc1ccc2[nH]c3c(NCCN4CCOCC4)ncnc3c2c1,0.07
14,O=C1CC(N2CCN(c3nc4ccccc4s3)CC2)C(=O)N1c1cccc(F)c1 (stereo unspecified),-0.276
15,CCC1CCCCN1CC(=O)c1c(C)[nH]c2ccccc12 (stereo unspecified),-0.699
16,Cc1ccc(C(C#N)c2ccc3c(C(F)(F)F)cc(C(F)(F)F)nc3n2)cc1 (stereo unspecified),1.26
17,C=CCn1c(-c2cccs2)nc2ccccc21,3.14 (active)
18,COC(=O)/C=C/C(=O)N1CCN(c2ccccc2)CC1,-0.0929
19,C/C(=N/NC(=O)c1cc(Cl)ccc1O)C12CC3CC(CC(C3)C1)C2,3.19 (active)
20,COc1cccc(N2CCN(c3c4c(nc5ncnn35)CCC4)CC2)c1,5.19 (active)
21,O=C(CSc1nnc(-c2cnccn2)n1Cc1ccco1)c1ccc(Cl)cc1,-0.74
22,O=C(CC(NC(=O)c1ccccc1)c1ccccc1)Nc1cccc2ccccc12 (stereo unspecified),-0.0391
23,Cc1nn2c([nH]c(=O)c3ccccc32)c1C=O,0.184

row,Compound,z-score
1,CCCCn1ccnc1C(=O)c1cc(S(=O)(=O)N2CCOCC2)ccc1C,-0.0858
2,CCC(CC)C1C(C#N)=C(N)Oc2n[nH]c(-c3ccccc3)c21 (stereo unspecified),-0.557
3,CCOC(=O)C(Oc1ccc2c(-c3ccccc3)cc(=O)oc2c1C)c1ccccc1 (stereo unspecified),-0.0738
4,O=C(CCc1ccccc1)Nc1nnc(-c2ccc3c(c2)CCCC3)o1,-0.145
5,CCc1nnc(NC(=O)CCc2ccc(C)o2)s1,0.332
6,Cc1cc(C(=O)N2CCN(CCc3ccccc3)CC2)no1,8.2 (active)
7,COc1cc(OC)c2nc(C)c3c(c2c1)N(c1ccc(O)cc1)CC3,3.3 (active)
8,COc1ccc(CCNC(=O)Cn2nnc(-c3ccccc3F)n2)cc1OC,0.148
9,COc1ccccc1NC(=O)C(=O)NNC(=O)c1ccco1,2.81
10,CCN1CCN(C(=O)C2CCN(C(=O)c3cc4sccc4n3CC)CC2)CC1,2.56
11,CSc1nc(-c2ccccc2)nc(SC)c1C(C)=O,-0.493
12,O=C(Cn1nnc(-c2ccccc2F)n1)Nc1cccc2ncccc12,2.27
13,Cc1cc(C)c(C)c(OCCCn2ccnc2)c1,-0.369
14,CNC(=S)N/N=C(\C)c1ccc(C)c(C)c1,1.2
15,O=C(NCC1CCN(c2ccc(S(=O)(=O)N3CCOCC3)cc2)CC1)c1cccc(Cl)c1,0.0384
16,CCOC(=O)C1=C(C)C2C3C(=O)N(c4ccccc4C)C(=O)C3C1(C)C1C(=O)N(c3ccccc3C)C(=O)C21 (stereo unspecified),-0.246
17,O=C(N/N=C/c1ccc([N+](=O)[O-])s1)c1cccc(Br)c1,6.96 (active)
18,COC(=O)Cc1c(C)nc2nc(-c3ccccc3)[nH]n2c1=O,-0.455
19,Cc1ccc(C)n1-c1ccc(C(=O)NN)cc1,2.5
20,O=S(=O)(c1ccc(NC(=S)Nc2ccc3c(c2)OCO3)cc1)N1CCOCC1,0.154
21,CCOC(=O)CSc1nc(-c2ccc3c(c2)OCO3)ccc1C#N,-0.00752
22,CNC(=S)Nc1ccc(OC)c(OC)c1,0.0698
23,Cc1ccc(C(=O)N2CCN(c3ccc(C(F)(F)F)cn3)CC2)c(C)c1,-0.0998

row,Compound,z-score
1,CCn1cc(C(=O)N2CCN(Cc3ccc4c(c3)OCO4)CC2)c(=O)c2ccc(C)nc21,-0.451
2,Cc1cccc(N(C)C(=O)c2coc(=O)c3ccccc23)c1,-0.042
3,Cc1ccc(-c2noc(CCC(=O)NCC3CCN(Cc4cccc(C)c4)CC3)n2)cc1,2.64
4,COC(=O)c1cc2ccc(OC)c(OC)c2c(=O)s1,0.0942
5,COc1cc(O)oc1C=Nc1ccc(Cl)cc1,-0.289
6,CCSc1nnc(NC(=O)C2CCN(S(=O)(=O)c3ccccc3C(F)(F)F)CC2)s1,-0.565
7,CCOC(=O)CNS(=O)(=O)c1ccc(C(=O)O)cc1,0.207
8,CC(=O)Nc1cc2c(cc1NC(=O)Cn1nc(-c3ccc4c(c3)OCCO4)ccc1=O)OCCO2,-0.275
9,COC(=O)c1c(NS(=O)(=O)c2ccc(C)cc2)sc2c1CCC(C)C2 (stereo unspecified),7.28 (active)
10,Cc1ccc(S(=O)(=O)NCCCCCC(N)=O)cc1,0.00872
11,Cc1noc(NS(=O)(=O)c2ccc(NC(=O)CS(=O)(=O)c3ccccc3)cc2)c1C,0.155
12,CCCCN1CCc2[nH]c(=S)[nH]c(=O)c2C1,-0.178
13,CCN(CC)c1ccc2cc(-c3nnc(-c4ccccc4)o3)c(=O)oc2c1,2.42
14,O=C(NC(=S)Nc1ccc(Oc2ccc(Cl)cc2)cc1)c1ccccc1,3.94 (active)
15,COc1cc2c(C)nc3onc(-c4ccccc4)c3c2cc1OC,-0.241
16,C/C=C/C=N/Nc1nc(-c2ccc([N+](=O)[O-])cc2)cs1,-0.273
17,CCc1cccc(Nc2c([N+](=O)[O-])cc(C(=O)N3CC(=O)Nc4ccccc43)cc2[N+](=O)[O-])c1,-1.1
18,CC(c1ccco1)N(C(=O)c1ccccc1NS(=O)(=O)c1ccc(Cl)cc1)c1ccccn1 (stereo unspecified),-0.362
19,CCN(C(=O)CSc1nc2cc(C(F)(F)F)ccc2n1Cc1ccccc1)C1CCS(=O)(=O)C1 (stereo unspecified),-0.724
20,CC1(C)C(=O)OC(c2cccn2-c2ccc([N+](=O)[O-])cc2)C(C)(C)C1=O (stereo unspecified),-0.471
21,Cc1cc(C)c2[nH]c(=S)cc(C)c2c1,5.14 (active)
22,COc1ccccc1NS(=O)(=O)c1ccc2oc(SC3CCOC3=O)nc2c1 (stereo unspecified),-1.2
23,Cc1ccccc1C(=O)NC(=S)Nc1ccc(Cc2ccncc2)cc1,-0.501

row,Compound,z-score
1,NS(=O)(=O)c1ccc(Cc2ncc(C(F)(F)F)cc2Cl)s1,1.4
2,Cc1cc(C)cc(OCCCCCNCCO)c1,-0.911
3,O=S(=O)(/N=C(/Nc1ccc(F)c(F)c1F)c1ccccc1)c1ccccc1,-0.125
4,CCOC(=O)/C(C#N)=C/c1cc2ccccc2nc1Cl,-0.3
5,COc1ccc(C2C(C(N)=O)=C(C)Nc3nc(-c4ccccc4OC)nn32)cc1OC (stereo unspecified),0.317
6,COc1ccc(NC(=O)c2ocnc2C)cc1OC,-0.369
7,CCOC(=O)C1CCCN(C(=O)c2cccs2)C1 (stereo unspecified),-0.161
8,O=C(Nc1ccc(F)cc1)C(c1ccccc1)N1CCN(C(=O)c2ccco2)CC1 (stereo unspecified),-0.404
9,Cc1nn(CC(=O)Nc2ccc(Cl)c(S(=O)(=O)N(C)C)c2)c(C)c1[N+](=O)[O-],4.55 (active)
10,O=C(NCc1ccccc1Cl)c1ccccc1Oc1ccccc1,-0.412
11,CCOC(=O)c1cnc2ccc(OCC)cc2c1N1CCN(c2ccccc2OC)CC1,-0.8
12,COc1ccc(Cl)cc1NC(=O)C1CC(=O)N(c2ccc(F)cc2)C1 (stereo unspecified),0.0135
13,CC1CCN(C(=O)CSc2nnc(CNC(=O)c3ccco3)o2)CC1,2.28
14,COCCN(C(=O)Cc1cccs1)C(C(=O)NCc1ccc(OC)cc1)c1ccc(OC)cc1 (stereo unspecified),-0.202
15,COc1ccccc1NC(=O)CC1COc2ccccc2O1 (stereo unspecified),0.0423
16,CCC(=O)N1CCc2cc(S(=O)(=O)NCCCOC)ccc21,-0.216
17,O=C(c1cnn2c(C(F)(F)F)cc(-c3ccco3)nc12)N1CCc2ccccc2C1,-1.04
18,CCCc1cc(C(N)=S)ccn1,2.24
19,CCn1c2ccccc2c2cc(/C=N/n3c(C)nnc3C)ccc21,-1.04
20,Cc1ccc2oc(-c3cccc(NC(=O)Cc4cccs4)c3)nc2c1,0.0421
21,O=C(CCCc1nc(-c2ccccc2)no1)N1CCOCC1,0.382
22,CC1(C)CC(=O)C2=C(C1)Nc1cc3c(cc1C2c1ccc2c(c1)OCO2)OCO3 (stereo unspecified),-0.639
23,COC(=O)c1cn(CC(=O)N2CCCCC2C)c2ccccc12 (stereo unspecified),-0.213

row,Compound,z-score
1,NC(=O)CSc1nc2cc([N+](=O)[O-])ccc2n1-c1cccc(C(F)(F)F)c1,0.159
2,O=c1c2ccccc2sc2ccc(Cl)cc12,-0.316
3,O=C(N/N=C/c1cnc2ccccc2n1)c1cccc(F)c1,0.223
4,O=C(OCc1nc2ccccc2s1)C1CCN(S(=O)(=O)c2cccs2)CC1,0.023
5,O=C(c1ccccc1)n1ccn(-c2ccccc2)c1=S,-1.09
6,COc1ccc(/C=C/C(=O)Nc2nc(N)n(-c3ccccc3)n2)cc1,-0.0927
7,Cc1ccc(NCC(=O)Nc2cccc(S(=O)(=O)N(C)C)c2)c(Cl)c1,4.79 (active)
8,CCc1ccc(NS(=O)(=O)c2cc(OC)ccc2OC)cc1,-0.868
9,CCCn1c(SCC(=O)N2CCN(c3ccccc3)CC2)nc2ccccc2c1=O,-0.496
10,Cc1ccc2nc(-c3ccc(Br)o3)oc(=O)c2c1,-0.0466
11,COc1ccc(C2c3c(ccc4ccccc34)Oc3ncn4nc(Cc5ccc(OC)c(OC)c5)nc4c32)cc1 (stereo unspecified),-0.169
12,CCCNC(=O)Cc1ccsc1,0.11
13,CC(=O)c1ccc(Sc2ccc(C(C)=O)cc2)cc1,-0.316
14,COCCNC(=O)c1cc(-c2cccc(OC)c2)on1,-0.215
15,O=C(c1ccco1)N1CCCN(C(=O)c2ccco2)CC1,-0.354
16,CCOc1ccc(C(=O)/C=C/c2ccccc2C(F)(F)F)cc1,-0.354
17,Cc1ccc(NC2=C(Cl)C(=O)OC2NC(=O)c2ccccc2)cc1 (stereo unspecified),-0.201
18,Cn1ncc2c(NCc3ccccc3)ncnc21,-0.129
19,O=C(CSc1ccsc1[N+](=O)[O-])N1CCN(c2ccccc2)CC1,-0.247
